Assay results published in PubChem BioAssay (NCATS).
Results filed as inconclusive are left out. The source made the active and inactive calls. The call rests on the fitted dose curve; in most records, active means well fitted curve in the direction sought with a large enough effect; inconclusive means small, poorly fitted or top-dose-only effect, or another doubt; inactive means no such curve, though single readings can be large; an effect the other way counts as inactive or inconclusive.

Columns and labels:
[1] = Quantitative High-Throughput drug screen in 47 multiple myeloma cell lines against the NCATS MIPE library collection: FR4_PLB cell viability assay (AID 1918924; further: nearly all actives have a fitted effect of over 35% in size)
In short: (§1)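 Viability readout: CellTiter-Glo luminescence following 5 min room-temperature incubation with reagent. Prior exposure: 48 h, 37C, humidified 5% CO2, 500 cells per well.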

[2] = Quantitative High-Throughput drug screen in 47 multiple myeloma cell lines against the NCATS MIPE library collection: Delta47_JCRB cell viability assay (AID 1918925; further: nearly all actives have a fitted effect of over 45% in size)
In short: (§2)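 CellTiter-Glo luminescence (ATP) after 48 h compound exposure, 37C/5% CO2; 500 cells/well; MIPE 4.0 approved/investigational drugs pinned in; DMSO = 100%, media only = 0% viability.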

[3] = Quantitative High-Throughput drug screen in 47 multiple myeloma cell lines against the NCATS MIPE library collection: EJM_DSMZ cell viability assay (AID 1918926; further: nearly all actives have a fitted effect of over 30% in size)
In short: as §2

[4] = Quantitative High-Throughput drug screen in 47 multiple myeloma cell lines against the NCATS MIPE library collection: ARP1_JJKsccF8 cell viability assay (AID 1918928; further: nearly all actives have a fitted effect of over 40% in size)
In short: (§3)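 Myeloma cells, 500 per well, were exposed to MIPE 4.0 drugs by pin transfer for 48 h at 37 °C, 5% CO2. Viability was read as ATP luminescence with CellTiter-Glo, normalised to DMSO-only (100%) and medium-only (0%) wells.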

[5] = Quantitative High-Throughput drug screen in 47 multiple myeloma cell lines against the NCATS MIPE library collection: ARD_JJKsccE7 cell viability assay (AID 1918929)
In short: as §2

[6] = Quantitative High-Throughput drug screen in 47 multiple myeloma cell lines against the NCATS MIPE library collection: Karpas620_DSMZ cell viability assay (AID 1918959); further: nearly all actives have a fitted effect of over 30% in size
In short: as §1

[7] = Quantitative High-Throughput drug screen in 47 multiple myeloma cell lines against the NCATS MIPE library collection: KMM1_JCRB cell viability assay (AID 1918960); further: nearly all actives have a fitted effect of over 30% in size
In short: as §3

[8] = Quantitative High-Throughput drug screen in 47 multiple myeloma cell lines against the NCATS MIPE library collection: Karpas417_ECACC cell viability assay (AID 1918961); conditions: Karpas417 myeloma viability, CellTiter-Glo ATP luminescence, 48 h; viability (% of DMSO): at 45.8 µM (top of the series)
In short: (§4)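 Approved and investigational drugs from MIPE 4.0 were added by pin tool to 500 cells per well. After 48 hours at 37C, ATP-based CellTiter-Glo luminescence indicated remaining viability.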

[9] = Quantitative High-Throughput drug screen in 47 multiple myeloma cell lines against the NCATS MIPE library collection: KHM11_PLB cell viability assay (AID 1918962); further: nearly all actives have a fitted effect of over 35% in size
In short: as §1

[10] = Quantitative High-Throughput drug screen in 47 multiple myeloma cell lines against the NCATS MIPE library collection: JIM3_ECACC cell viability assay (AID 1918963; further: nearly all actives have a fitted effect of over 35% in size)
In short: as §1

[11] = Quantitative High-Throughput drug screen in 47 multiple myeloma cell lines against the NCATS MIPE library collection: JIM1_ECACC cell viability assay (AID 1918964)
In short: as §2

[12] = Quantitative High-Throughput drug screen in 47 multiple myeloma cell lines against the NCATS MIPE library collection: INA6_PLB cell viability assay (AID 1918965; further: nearly all actives have a fitted effect of over 55% in size)
In short: as §4

[13] = Quantitative High-Throughput drug screen in 47 multiple myeloma cell lines against the NCATS MIPE library collection: JJN3_DSMZ cell viability assay (AID 1918966; further: nearly all actives have a fitted effect of over 50% in size)
In short: as §2

[14] = Quantitative High-Throughput drug screen in 47 multiple myeloma cell lines against the NCATS MIPE library collection: H1112_PLB cell viability assay (AID 1918967; further: nearly all actives have a fitted effect of over 30% in size)
In short: as §2

[15] = Quantitative High-Throughput drug screen in 47 multiple myeloma cell lines against the NCATS MIPE library collection: Karpas25_ECACC cell viability assay (AID 1918968; further: nearly all actives have a fitted effect of over 35% in size)
In short: as §2

[16] = Quantitative High-Throughput drug screen in 47 multiple myeloma cell lines against the NCATS MIPE library collection: KMS27_JCRB cell viability assay (AID 1918970); further: nearly all actives have a fitted effect of over 30% in size
In short: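 CellTiter-Glo luminescence after 48 h drug exposure at 37 °C; 500 cells/well, 1536-well format, pin-tool compound addition; DMSO = 100%, media-only = 0% viability.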

[17] = Quantitative High-Throughput drug screen in 47 multiple myeloma cell lines against the NCATS MIPE library collection: KMS12BM_JCRB cell viability assay (AID 1918971); further: nearly all actives have a fitted effect of over 35% in size
In short: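 We plated 500 myeloma cells per well, pinned in MIPE 4.0 compounds, and incubated for 48 hours at 37C. ATP was then quantified with CellTiter-Glo, with DMSO and media-only wells defining 100% and 0%.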

[18] = Quantitative High-Throughput drug screen in 47 multiple myeloma cell lines against the NCATS MIPE library collection: KMS12PE_JCRB cell viability assay (AID 1918972); further: nearly all actives have a fitted effect of over 30% in size
In short: as §4

[19] = Quantitative High-Throughput drug screen in 47 multiple myeloma cell lines against the NCATS MIPE library collection: KMS20_JCRB cell viability assay (AID 1918973); further: nearly all actives have a fitted effect of over 45% in size
In short: as §2

[20] = Quantitative High-Throughput drug screen in 47 multiple myeloma cell lines against the NCATS MIPE library collection: AMO1_DSMZ cell viability assay (AID 1918927; further: nearly all actives have a fitted effect of over 30% in size)
In short: as §2
Potency means the concentration at half of the fitted maximal effect.

CC(C)[C@H](C(=O)Nc1ccc(C(=O)NO)cc1)c1ccccc1
Potency [1]: 0.372 µM (active)
Potency [2]: 0.372 µM (active)
Potency [3]: 1.87 µM (active)
Potency [4]: 0.132 µM (active)
Potency [5]: 0.418 µM (active)
Potency [6]: 1.05 µM (active)
Potency [7]: 0.662 µM (active)
Potency [8]: 0.469 µM (active)
Potency [9]: 1.32 µM (active)
Potency [10]: 1.48 µM (active)
Potency [11]: 0.332 µM (active)
Potency [12]: 0.235 µM (active)
Potency [13]: 0.662 µM (active)
Potency [14]: 1.05 µM (active)
Potency [15]: 0.418 µM (active)
Potency [16]: 2.09 µM (active)
Potency [17]: 0.526 µM (active)
Potency [18]: 0.526 µM (active)
Potency [19]: 0.833 µM (active)

O=C(O)C1(Cc2cccc(Nc3nccs3)n2)CCC(Oc2cccc(Cl)c2F)CC1 (centres undefined)
Potency [1]: 0.418 µM (active)
Potency [2]: 0.166 µM (active)
Potency [3]: inactive
Potency [20]: 0.235 µM (active)
Potency [4]: 0.59 µM (active)
Potency [6]: 0.0743 µM (active)
Potency [9]: 0.264 µM (active)
Potency [10]: 0.935 µM (active)
Potency [12]: 0.235 µM (active)
Potency [13]: inactive
Potency [14]: inactive
Potency [17]: 1.32 µM (active)

CC(=O)Nc1nc(C)c(-c2ccc(Cl)c(S(=O)(=O)NCCO)c2)s1
Potency [1]: 13.2 µM (active)
Potency [2]: 0.662 µM (active)
Potency [3]: 11.8 µM (active)
Potency [20]: 1.32 µM (active)
Potency [5]: 0.418 µM (active)
Potency [6]: 6.62 µM (active)
Potency [7]: 3.72 µM (active)
Potency [8]: 0.132 µM (active)
Potency [9]: 0.935 µM (active)
Potency [10]: 4.69 µM (active)
Potency [11]: 1.18 µM (active)
Potency [12]: 1.05 µM (active)
Potency [13]: 18.7 µM (active)
Potency [14]: 1.48 µM (active)
Potency [15]: 1.18 µM (active)
Potency [16]: 1.32 µM (active)
Potency [17]: 18.7 µM (active)
Potency [18]: 5.26 µM (active)
Potency [19]: 1.18 µM (active)

COC(=O)[C@]12CCC(C)(C)C[C@@H]1[C@@H]1C(=O)C=C3[C@@]4(C)C=C(C#N)C(=O)C(C)(C)[C@@H]4CC[C@@]3(C)[C@]1(C)CC2
Potency [1]: 0.372 µM (active)
Potency [2]: 0.235 µM (active)
Potency [3]: 0.418 µM (active)
Potency [4]: 0.469 µM (active)
Potency [5]: 0.662 µM (active)
Potency [6]: 0.526 µM (active)
Potency [7]: 0.662 µM (active)
Potency [8]: 0.526 µM (active)
Potency [9]: 0.469 µM (active)
Potency [10]: 0.166 µM (active)
Potency [11]: 0.418 µM (active)
Potency [12]: 0.059 µM (active)
Potency [13]: 0.526 µM (active)
Potency [14]: 0.418 µM (active)
Potency [15]: 0.209 µM (active)
Potency [16]: 0.526 µM (active)
Potency [17]: 0.526 µM (active)
Potency [18]: 0.662 µM (active)
Potency [19]: 0.296 µM (active)

COCCOc1ccc2c(c1)ncn2-c1ccc2cccc(N3CCC(N)CC3)c2n1
Potency [1]: 10.5 µM (active)
Potency [2]: 4.18 µM (active)
Potency [3]: 5.9 µM (active)
Potency [4]: 0.418 µM (active)
Potency [5]: 2.96 µM (active)
Potency [6]: 10.5 µM (active)
Potency [7]: 0.526 µM (active)
Potency [8]: 0.59 µM (active)
Potency [9]: 9.35 µM (active)
Potency [10]: 10.5 µM (active)
Potency [11]: 5.9 µM (active)
Potency [12]: 0.0469 µM (active)
Potency [13]: 4.18 µM (active)
Potency [14]: 6.62 µM (active)
Potency [15]: 0.0662 µM (active)
Potency [16]: 1.66 µM (active)
Potency [17]: 9.35 µM (active)
Potency [18]: 0.0372 µM (active)
Potency [19]: 0.0743 µM (active)

O=C(Nc1cc(C(F)(F)F)cc(C(F)(F)F)c1)c1cc(Cl)ccc1O
Potency [1]: 1.32 µM (active)
Potency [2]: 1.87 µM (active)
Potency [3]: 1.48 µM (active)
Potency [4]: 1.05 µM (active)
Potency [5]: 0.209 µM (active)
Potency [6]: 0.833 µM (active)
Potency [7]: 0.132 µM (active)
Potency [8]: 0.59 µM (active)
Potency [9]: 1.48 µM (active)
Potency [10]: 0.662 µM (active)
Potency [11]: 1.05 µM (active)
Potency [12]: 1.66 µM (active)
Potency [13]: 1.87 µM (active)
Potency [14]: 1.87 µM (active)
Potency [16]: 0.833 µM (active)
Potency [17]: 0.833 µM (active)
Potency [18]: 0.526 µM (active)
Potency [19]: 1.32 µM (active)

COC(=O)C1=C(C)NC(C)=C(C(=O)OCCN2CCN(C(c3ccccc3)c3ccccc3)CC2)C1c1cccc([N+](=O)[O-])c1 (centres undefined)
Potency [1]: inactive
Potency [2]: inactive
Potency [3]: inactive
Potency [20]: inactive
Potency [6]: inactive
Potency [7]: inactive
Potency [9]: inactive
Potency [12]: inactive
Potency [14]: inactive
Potency [15]: inactive
Potency [16]: inactive
Potency [18]: inactive
Potency [19]: inactive

COc1cc(Nc2ncc(F)c(Nc3ccc4c(n3)N(COP(=O)(O)O)C(=O)C(C)(C)O4)n2)cc(OC)c1OC
Potency [1]: inactive
Potency [2]: 5.9 µM (active)
Potency [3]: 23.5 µM (active)
Potency [20]: 5.26 µM (active)
Potency [5]: 1.18 µM (active)
Potency [7]: 1.18 µM (active)
Potency [8]: 1.05 µM (active)
Potency [9]: 1.48 µM (active)
Potency [11]: 1.18 µM (active)
Potency [12]: 0.833 µM (active)
Potency [14]: 1.66 µM (active)
Potency [15]: 3.32 µM (active)
Potency [19]: 1.66 µM (active)

COc1ccc(OC)c(-c2nnc3ccc(-c4ccc(OC)c(O[C@@H]5CCOC5)c4)nn23)c1
Potency [1]: 11.8 µM (active)
Potency [2]: 9.35 µM (active)
Potency [3]: 16.6 µM (active)
Potency [4]: 18.7 µM (active)
Potency [5]: 16.6 µM (active)
Potency [6]: 8.33 µM (active)
Potency [7]: 8.33 µM (active)
Potency [8]: 10.5 µM (active)
Potency [9]: 7.43 µM (active)
Potency [10]: 8.33 µM (active)
Potency [11]: 8.33 µM (active)
Potency [13]: 16.6 µM (active)
Potency [14]: 13.2 µM (active)
Potency [16]: 8.33 µM (active)
Potency [17]: 10.5 µM (active)
Potency [18]: 7.43 µM (active)
Potency [19]: 5.26 µM (active)
